Shown are actives, neighbours in structure and some others; about 12% of the full set was active somewhere.
WT yeast gro inh – growth inhibition of WT yeast, mitochondrial fusion screen; 190,000 compounds, 2.1% hits; mitochondrial fusion phenotypic screen, WT strain; inhibition, % at 10 µM; in the data active = inhibition above about 58%; tested in S. cerevisiae
L major viab – Leishmania major promastigote growth inhibition. 200,000 compounds, 9% hits. Leishmania major promastigotes, resazurin fluorescence viability. inhibition, % at 10 µM; in the data active = inhibition above about 50%;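 note: promastigotes grown with compound for 44 hours at 28 °C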
CHOP inh – inhibitors of CHOP induction in ER stress response. CHO-K1 CHOP-promoter luciferase, tunicamycin-induced, 15-18 h. inhibition, % at 10 µM. 220,000 compounds, 3.8% hits. AID 2732;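 active = compounds that reduced the stress-induced luciferase reporter signal by more than about 70% of percent inhibition, limit read from the data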;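 note: 0% = tunicamycin plus vehicle and 100% = wells without tunicamycin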
Arbovirus anti – arbovirus infection inhibition | 200,000 compounds, 0.37% hits | arbovirus infection cell-based antiviral screen | inhibition, % at 10 µM | AID 1251; in the data active = inhibition above about 30%
L major 1uM – blocks Leishmania major promastigote growth at 1 uM, repeat screen; shares compounds with L major viab; L. major promastigote growth, resazurin fluorescence, 48 h; inhibition, % at 1 µM; 1,100 compounds, 13% hits;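 active = inhibition above about 50% in both repeat tests, limit read from the data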
Starred values were filed as active, the others as inactive; nt = no result given.

SMILES	WT yeast gro inh	L major viab	CHOP inh	Arbovirus anti	L major 1uM
CCOc1ccc(-c2noc(-c3ccncc3)n2)cc1OCC	-6.0	93.3*	18.7	0.9	nt
COc1ccccc1C(=O)N/C(=N/c1nc(C)cc(C)n1)Nc1ccccc1	nt	nt	21.8	nt	nt
COc1cc(OC)cc(C(=O)NNC(=O)c2ccc(S(=O)(=O)N(C)c3ccccc3OC)cc2)c1	nt	nt	-2.6	nt	nt
O=C(O)CCC(=O)N1CC=C(c2ccccc2)CC1	-6.4	63.3*	-14.6	4.1	-6.7
Cc1cccc(-n2c(SCc3cc(=O)n4ccsc4n3)nc3ccccc32)c1	23.0	92.0*	43.6	-1.4	-13.5
Cc1ncc([N+](=O)[O-])n1CCOC(=O)c1cc(Cl)cc(Cl)c1N	46.7	60.1*	-2.6	11.2	-5.9
CN1CCN2c3ccccc3Cc3ccccc3C2C1 (centres undefined)	6.4	53.7*	17.3	2.1	-22.4
Cc1sc(NC(=O)CN(C)C2CCCCC2)nc1-c1ccc2c(c1)CCN2S(=O)(=O)c1ccccc1	3.3	44.6	33.8	-3.3	nt
COc1cc2c(cc1NCc1ccccn1)oc1ccccc12	12.8	72.7*	54.4	5.4	-16.0
CC1CCN(C(=O)c2cc(N3C(=O)C4C5CCC(C5)C4C3=O)ccc2Cl)CC1 (centres undefined)	-19.6	-4.8	3.8	10.3	nt
Cc1ccc(-c2cc(C(=O)N/N=C\c3cnn(C)c3C)c3ccccc3n2)cc1C	19.0	17.1	41.4	-15.7	nt
Cc1nc(-c2ccccc2)sc1-c1nc(-c2ccncc2)ncc1S(=O)(=O)c1ccccc1	77.6*	58.5*	21.2	-21.1	17.5
CC(=O)O[C@]1(C(C)=O)CC[C@H]2[C@@H]3C[C@H](C)C4=CC(=O)CC[C@]4(C)[C@H]3CC[C@@]21C	5.0	75.5*	46.2	23.8	-2.3
Cc1sc2c(c1C)C(=O)/C(=C\Nc1ccncc1)S(=O)(=O)N2C	nt	nt	24.2	nt	nt
COc1cccc(N2CCN(C(=O)c3ccc(N4C(=O)NC5CC4(C)Oc4ccccc45)cc3)CC2)c1 (centres undefined)	7.4	72.8*	4.3	-1.6	-10.3
CC1CC(C)CN(S(=O)(=O)c2ccccc2[N+](=O)[O-])C1 (centres undefined)	-5.6	4.7	48.8	9.6	nt
Cc1cc(/C=C2\Sc3ccccc3N2C)cc(C)[n+]1CC1CCCO1 (centres undefined)	62.8	100.6*	62.2	-12.7	101.3*
COC(=O)c1ccc(-c2ccc(CNCC(O)c3ccccc3)o2)cc1 (centres undefined)	9.7	99.1*	31.0	-3.2	55.3*
COC(=O)C(Cc1ccccc1)NC(=O)c1cccc(S(=O)(=O)N(C)C)c1 (centres undefined)	-16.2	2.8	10.3	-2.8	nt
C/C(=C\c1ccccc1)C(=O)Nc1ccc(S(=O)(=O)Nc2ncccn2)cc1	-27.8	-8.5	4.7	-2.6	nt
CCOC(=O)c1cccc(NC(=O)C2CCN(S(=O)(=O)c3cccs3)CC2)c1	20.7	8.6	35.1	-3.4	nt
CCO[C@@H]1OC(C(=O)N2CCN(C)CC2)=C[C@H](c2coc3ccccc3c2=O)[C@H]1CCCO	-10.4	-4.5	1.5	1.2	nt
Cc1ccc(-c2cc(C(F)F)n3ncc(C(=O)N4CCCCC4c4cccnc4)c3n2)cc1 (centres undefined)	46.5	95.2*	50.9	-7.7	14.6
CCN1C(=O)c2cccc3c(NS(=O)(=O)c4ccc(NC(C)=O)cc4)ccc1c23	-8.0	5.8	-18.1	-3.4	nt
Cc1ccc(NC(=O)CCCSc2nc3ccccc3[nH]2)cc1	8.6	3.7	30.1	5.9	nt
SMILES	WT yeast gro inh	L major viab	CHOP inh	Arbovirus anti	L major 1uM
COc1ccc(OC)c2[nH]c(=O)c(CCNC(=O)c3ccc(S(=O)(=O)N4CCCC4)cc3)cc12	23.8	67.1*	-0.5	-1.2	-8.6
COC(=O)C(=C/C=C/N1CCOCC1)C(=O)OC	nt	nt	17.9	nt	nt
O=c1c2ccc(Cl)cc2[nH]c(=S)n1CCC1=CCCCC1	7.9	5.1	83.6*	-4.7	nt
N=C(N)SCc1cn(-c2ccccc2)nc1-c1ccc(Br)cc1	85.5*	100.5*	106.2*	-30.7	78.5*
O=C(c1nc2ccccn2c1CNCCn1ccc2ccccc21)N1CCOCC1	nt	nt	-1.5	nt	nt
O=C(Nc1ccc2c(c1)OCO2)C1CC(c2ccccc2Cl)=NO1 (centres undefined)	-12.9	-5.1	12.5	-14.1	nt
O=C(CSc1nnc(C2COc3ccccc3O2)o1)N1CCN(c2ccccc2)CC1 (centres undefined)	9.8	-7.9	10.8	8.3	nt
CNC(=S)/N=C/NOCc1ccc(Cl)cc1Cl	62.2*	57.7*	49.0	-33.0	15.2
Cn1c(SC2=CS(=O)(=O)c3ccccc32)nc2ccccc21	-19.3	98.6*	nt	-9.4	15.4
COc1ccc(OC)c2c(C)c(C)[nH]c12	nt	nt	18.2	nt	nt
Cc1nnc(Sc2nc3ccccc3o2)c2ccccc12	-10.8	64.0*	-54.1	1.8	-2.8
Cc1ccccc1Nc1cc2ccccc2c(=O)[nH]1	65.9*	52.7*	-13.4	-34.5	-9.5
c1ccc(COn2nnc3ccccc32)c(COn2nnc3ccccc32)c1	0.3	86.9*	54.4	1.5	-9.2
OCCc1ccc(-c2ccc(Cl)cc2)o1	7.4	-3.4	-15.6	6.0	nt
